For orientation: AC50 means the concentration giving half of the maximal activity seen.

Molecules are shown by their SMILES. Inconclusive results are not listed. Activity calls are given as the source filed them. Rule for the calls: active = hit-call score of the fitted dose curve at least 0.9, where 1 is the maximum; inconclusive = response in the unintended direction; inactive = score below 0.9.

Chain of human Matrix Metalloproteinase-9 (MMP9), MMP9 (gene 4318) (P14780 whole entry, looked up): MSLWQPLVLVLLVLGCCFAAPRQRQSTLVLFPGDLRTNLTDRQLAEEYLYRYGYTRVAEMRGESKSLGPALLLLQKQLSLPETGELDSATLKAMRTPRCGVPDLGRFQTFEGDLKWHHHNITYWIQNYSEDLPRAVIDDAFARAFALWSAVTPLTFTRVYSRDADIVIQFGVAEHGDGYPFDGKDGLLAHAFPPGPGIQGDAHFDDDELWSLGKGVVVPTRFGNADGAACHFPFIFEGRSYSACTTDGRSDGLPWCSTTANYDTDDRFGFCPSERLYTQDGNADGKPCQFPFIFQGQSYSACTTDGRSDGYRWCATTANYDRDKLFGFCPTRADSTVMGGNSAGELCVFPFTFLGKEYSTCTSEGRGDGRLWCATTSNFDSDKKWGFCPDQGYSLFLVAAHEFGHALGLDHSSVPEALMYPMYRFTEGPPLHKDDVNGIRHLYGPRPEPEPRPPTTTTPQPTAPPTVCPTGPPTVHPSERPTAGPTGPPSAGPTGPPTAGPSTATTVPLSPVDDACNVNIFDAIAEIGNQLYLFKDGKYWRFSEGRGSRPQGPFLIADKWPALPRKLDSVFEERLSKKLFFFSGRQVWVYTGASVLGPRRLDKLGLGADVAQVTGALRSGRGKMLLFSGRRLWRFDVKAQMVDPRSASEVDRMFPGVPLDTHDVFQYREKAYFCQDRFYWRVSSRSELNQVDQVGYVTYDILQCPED

The assay has as its target human Matrix Metalloproteinase-9 (MMP9), MMP9 (gene 4318) (UniProt P14780). Nature of the assay: NVS_ENZ_hMMP9: NovaScreen (NVS) Enzymatic Assay for human Matrix Metalloproteinase-9 (MMP9) (AID 2283190).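 Note: active means inhibition seen as loss of fluorescence signal versus DMSO.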 Here is the method: NVS_ENZ_hMMP9 is a biochemical, single-readout assay that uses extracted gene-proteins in a cell-free assay. Measurements were taken 1 hour after chemical dosing in a 96-well plate.NVS_ENZ_hMMP9 is one of one assay component(s) measured or calculated from the NVS_ENZ_hMMP9 assay. It is designed to make measurements of enzyme activity, a form of enzyme reporter, as detected with fluorescence intensity signals by Fluorescence technology.Data from the assay component NVS_ENZ_hMMP9 was analyzed into 1 assay endpoint. This assay endpoint, NVS_ENZ_hMMP9, was analyzed in the positive analysis fitting direction relative to DMSO as the negative control and baseline of activity. Using a type of enzyme reporter, loss-of-signal activity can be used to understand changes in the enzymatic activity as they relate to the gene MMP9. Furthermore, this assay endpoint can be referred to as a primary readout, because this assay has produced multiple assay endpoints where this one serves a enzymatic activity function. To generalize the intended target to other relatable targets, this assay endpoint is annotated to the protease intended target family, where the subfamily is matrix metalloproteinase.
Binding assays used specific radioligands (tritiated, iodinated) with non-radioactive competitive displacement ligands in agonist or antagonist protocols (as indicated) and various reference compounds and inhibitors to titrate specific binding to receptors and transporters. Most enzyme assays (CYPs, kinases, phosphatases, proteases, HDACs) used recombinant protein and specific substrates (fluorescence mostly, some colorimetric and radioactive) and inhibitors, followed by a biochemical separation of substrate and product. All assays for the biochemical HTS were initially run in duplicate at a single concentration (10 uM for CYP450 assays and 25 uM for all others). […] Each assay was run with positive and negative controls, and concurrent controls on every plate. The follow-up (secondary) screen tested active chemical-pairs in concentration series, as well as a few additional assays not tested in the primary screen, some selected negative inactives, and several cases re-run in the concentration series for confirmatory purposes.
On to `O=C(O)CCN(C1(C(=O)NO)CCCC1)S(=O)(=O)c1ccc(Oc2ccc(F)cc2)cc1`, for which the AC50 was 0.00365 µM (active).

As to `CCOC(=O)c1ccc(C2CCC(NC[C@H](O)COc3ccc(O)c(NS(C)(=O)=O)c3)CC2)cc1` (stereo partly specified), the AC50 is 12.7 µM (active).

In the case of `COC(=O)CC(=O)OC`, the call was inactive.

On to `Fc1ccccc1[C@@H](F)COC1CCC(Nc2ncnc3[nH]ncc23)CC1` (stereo partly specified), for which the call was inactive.

As to `CCc1cc(SCc2sc(-c3ccc(C(F)(F)F)cc3)nc2CN2CCN(c3ccc(OC)cc3)CC2)ccc1OCC(=O)O`, the AC50 is 8.8 µM (active).

For `CC[C@H](C)C(=O)O[C@H]1C[C@@H](C)C=C2C=C[C@H](C)[C@H](CC[C@@H]3C[C@@H](O)CC(=O)O3)[C@H]21`, the call was inactive.

`CNS(=O)(=O)c1cc(C(=O)N2CCC(CCN3C4CCC3CC(n3c(C)nc5ccccc53)C4)(c3cccc(F)c3)CC2)c(Cl)cc1F` (stereo unspecified): the AC50 was 8.37 µM (active).

On to `CCCCC(CC)COC(=O)c1ccc(C(=O)OCC(CC)CCCC)cc1` (stereo unspecified), for which the call was inactive.

Take `O=C(O)c1cc(N=Nc2ccc(S(=O)(=O)Nc3ccccn3)cc2)ccc1O`: the half-maximal activity concentration (AC50) is 7.16 µM (active).

Turning to `NC(=O)NO`, the compound was called inactive.

As to `COCCOCCOCCOC`, the outcome was inactive.

(Values after PubChem BioAssay (EPA / NIEHS).)
